From the supplement of paper PMC8728848 come the findings set out here.

The entries come from a sample that favours the strongest signals as a whole.

Assay in all cases: glycan array binding signal (z-score within array); higher = stronger binding
Holding throughout (settings): glycan notation: IUPAC condensed, linker removed

Assay [1] deals with GlcNAc(a1-4)Gal(b1-4)GlcNAc(b1-3)Gal(b1-4)Glc. In a few lines: (§1)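 Columns mapping to the same glycan were averaged after glycan names were converted to IUPAC-condensed notation. The data come from 3228 arrays in the Consortium for Functional Glycomics database, limited to those with an available protein sequence. Binding is reported as a within-array Z-score averaged across arrays of one protein sequence and across linkers.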

Assay [2] concerns the target GlcNAc(b1-2)[GlcNAc(b1-4)]Man(a1-3)[GlcNAc(b1-4)][GlcNAc(b1-2)[GlcNAc(b1-6)]Man(a1-6)]Man(b1-4)GlcNAc(b1-4)[Fuc(a1-6)]GlcNAc. The method in brief:
as §1

In assay [3] the target is GlcNAc(b1-3)Gal(b1-4)GlcNAc(b1-3)Gal(b1-4)GlcNAc(b1-2)Man(a1-3)[GlcNAc(b1-3)Gal(b1-4)GlcNAc(b1-3)Gal(b1-4)GlcNAc(b1-2)Man(a1-6)]Man(b1-4)GlcNAc(b1-4)GlcNAc. The method in brief:
as §1

For assay [4], the target named is GlcNAc(b1-3)Gal(b1-4)GlcNAc(b1-3)Gal(b1-4)GlcNAc(b1-3)Gal(b1-4)GlcNAc(b1-3)Gal(b1-4)GlcNAc(b1-2)Man(a1-3)[GlcNAc(b1-3)Gal(b1-4)GlcNAc(b1-3)Gal(b1-4)GlcNAc(b1-3)Gal(b1-4)GlcNAc(b1-3)Gal(b1-4)GlcNAc(b1-2)Man(a1-6)]Man(b1-4)GlcNAc(b1-4)GlcNAc. The method in brief:
as §1

For assay [5], the target named is GlcNAc(b1-3)[GlcNAc(b1-6)]Gal(b1-4)GlcNAc. In a few lines: as §1
Assay [6] has as its target GlcNAc(b1-4)GlcNAc(b1-4)GlcNAc(b1-4)GlcNAc(b1-4)GlcNAc(b1-4)GlcNAc. The method in brief: as §1
For the next assay, the target named is Kdn(a2-3)Gal(b1-3)GlcNAc. In a few lines: as §1
The target of assay [7] is Man(a1-3)[Man(a1-6)]Man(a1-6)[Man(a1-3)]Man(b1-4)GlcNAc(b1-4)GlcNAc. In a few lines: as §1
Assay [8] has as its target Neu5Ac(a2-3)Gal(b1-3)GalNAc(b1-4)[Neu5Ac(a2-8)Neu5Ac(a2-3)]Gal(b1-4)Glc. The method in brief:
as §1

Assay [9] concerns the target Neu5Ac(a2-3)Gal(b1-3)GalNAc6S. In a few lines: as §1
Assay [10] has as its target Neu5Ac(a2-3)Gal(b1-3)GlcNAc(b1-3)Gal(b1-4)GlcNAc. In a few lines:
as §1

In assay [11] the target is Neu5Ac(a2-3)Gal(b1-3)[Fuc(a1-4)]GlcNAc. In a few lines:
as §1

Assay [12] concerns the target Neu5Ac(a2-3)Gal(b1-4)GlcNAc(b1-2)Man(a1-3)[Neu5Ac(a2-3)Gal(b1-4)GlcNAc(b1-2)Man(a1-6)]Man(b1-4)GlcNAc(b1-4)GlcNAc. The method in brief: as §1
The target in assay [13] is Neu5Ac(a2-3)Gal(b1-4)GlcNAc6S. The method in brief:
as §1

Assay [14] addresses Neu5Ac(a2-3)Gal(b1-4)[Fuc(a1-3)]GlcNAc(b1-3)Gal. The method in brief: as §1
Assay [15] addresses Neu5Ac(a2-3)Gal(b1-4)[Fuc(a1-3)]GlcNAc(b1-3)GalNAc. The method in brief:
as §1

Assay [16] has as its target Neu5Ac(a2-3)Gal(b1-4)[Fuc(a1-3)]GlcNAc(b1-6)[Gal(b1-3)]GalNAc. The method in brief:
as §1

Assay [17] concerns the target Neu5Ac(a2-3)GalNAc(b1-4)GlcNAc. In a few lines: as §1
Assay [18] deals with Neu5Ac(a2-3)[Neu5Ac(a2-6)]GalNAc. The method in brief:
as §1

In assay [19] the target is Neu5Ac(a2-6)Gal(b1-3)GlcNAc(b1-3)[Gal(b1-4)GlcNAc(b1-6)]Gal(b1-4)Glc. The method in brief:
as §1

Assay [20] addresses Neu5Ac(a2-6)Gal(b1-4)GlcNAc(b1-3)Gal(b1-4)GlcNAc(b1-3)Gal(b1-4)GlcNAc(b1-2)Man(a1-3)[Neu5Ac(a2-6)Gal(b1-4)GlcNAc(b1-3)Gal(b1-4)GlcNAc(b1-3)Gal(b1-4)GlcNAc(b1-2)Man(a1-6)]GalNAc. The method in brief:
as §1

A further assay addresses Neu5Ac(b2-6)GalNAc. In a few lines:
as §1

The target of assay [21] is Neu5Ac9Ac(a2-3)Gal(b1-4)GlcNAc. In a few lines:
as §1

In assay [22] the target is Neu5Gc(a2-3)Gal(b1-4)GlcNAc. The method in brief: as §1

B1: CFEM-CGl (Candida glabrata), Q6FRS0 (protein)
chain: VLATPPACLLACVAQVSKQSSQCHTLNQVGCFCENENTAIKNCLDSICPNGNSDAAYTAFKNSCGDVGKAVASV
Consider B1, for which the “glycan array binding signal (z-score)” value in assay [1] is -0.384; in [2] it was -0.628; in assay [3] it was 3.84; in [4] it was -0.264; in assay [5] it was -0.258; in [6], 0.197. Also, the “glycan array binding signal (z-score)” value with Kdn(a2-3)Gal(b1-3)GlcNAc was -0.288; in assay [7], -0.003; in assay [8] it was -0.372; in assay [9], 0.752; in [10] it was -0.343; in assay [11], -0.12. Also, the “glycan array binding signal (z-score)” value is -0.517 in assay [12]; -0.111 in [13]; -0.311 in assay [14]; 3.44 in [15]; 0.977 in assay [16]; -0.449 in assay [17]. Moreover, the “glycan array binding signal (z-score)” value in assay [18] was -0.425; in [19], -0.355; in assay [20] it was 4.31; with Neu5Ac(b2-6)GalNAc it was 0.161; in [21], -0.485; in assay [22], -0.194.
